# Results from the supplement of paper PMC10037445.
# Over roughly 2,900 compounds, “NF-kB SEAP reporter activity, fold change vs agonist alone” has its median near 0.99; the highest 2% begin near 2.6. What follows is part of a selection rich in the highest values, with near analogues and random picks from the rest.
# What was measured:
# RAW-Dual [1] = assay: NF-kB SEAP reporter activity, fold change vs agonist alone; higher = enhanced NF-kB activity
# In short: (§1)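 RAW-Dual macrophages (50,000 cells/well in DMEM, 384-well plates) received 50 nL of library stock by pin tool, then a PRR agonist 1 h later, and were kept at 37 °C, 5% CO2. After 20 hours, supernatant was read for IRF by QuantiLuc luminescence and for NF-κB by QuantiBlue absorbance at 620 nm. Reporter activity is fold change over agonist-alone wells. Cytotoxic wells had IncuCyte confluency below 70% of agonist controls in both mask sets.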
# RAW-Dual [2] = assay: NF-kB SEAP reporter activity, fold change vs agonist alone; cytotoxicity flag (confluency mask): cytotoxic (confluency <70% of control); library stock concentration (final ~1000-fold dilution): 10 mM; higher = enhanced NF-kB activity
# In short: as §1
# RAW-Dual [3] = assay: NF-kB SEAP reporter activity, fold change vs agonist alone; cytotoxicity flag (confluency mask): not cytotoxic; library stock concentration (final ~1000-fold dilution): 10 mM; higher = enhanced NF-kB activity
# In short: as §1
# RAW-Dual [4] = assay: NF-kB SEAP reporter activity, fold change vs agonist alone; cytotoxicity flag (confluency mask): not cytotoxic; library stock concentration (final ~1000-fold dilution): 2 mM; higher = enhanced NF-kB activity
# In short: as §1
# RAW-Dual [5] = assay: NF-kB SEAP reporter activity, fold change vs agonist alone; cytotoxicity flag (confluency mask): not cytotoxic; library stock concentration (final ~1000-fold dilution): 10 mM water; higher = enhanced NF-kB activity
# In short: as §1
# [6] = library stock concentration (final ~1000-fold dilution): 10 mM, cytotoxicity flag (confluency mask): cytotoxic (confluency <70% of control), agonist: Imiquimod (TLR7) […]
# [7] = library stock concentration (final ~1000-fold dilution): 10 mM, cytotoxicity flag (confluency mask): cytotoxic (confluency <70% of control), agonist: MPLA (TLR4) […]
# [8] = agonist: ODN 1826 (TLR9) 0.5 ug/mL
# [9] = agonist: Pam2CSK4 (TLR2/6) 0.1 ug/mL
# [10] = agonist: Pam3CSK4 (TLR2/1) 0.1 ug/mL
# [11] = library stock concentration (final ~1000-fold dilution): 10 mM, cytotoxicity flag (confluency mask): not cytotoxic, agonist: Imiquimod (TLR7) […]
# [12] = library stock concentration (final ~1000-fold dilution): 10 mM, cytotoxicity flag (confluency mask): not cytotoxic, agonist: MPLA (TLR4) […]
compound,measurement,setting,value
CC(C)(C)c1cc(C=C(C#N)C#N)cc(C(C)(C)C)c1O,NF-kB SEAP reporter activity,RAW-Dual [1]; [6],1.7
same,NF-kB SEAP reporter activity,RAW-Dual [1]; [7],2.56
same,NF-kB SEAP reporter activity,RAW-Dual [2]; agonist: LPS (TLR4) 0.1 ug/mL,5.32
same,NF-kB SEAP reporter activity,RAW-Dual [2]; [8],1.32
same,NF-kB SEAP reporter activity,RAW-Dual [2]; [9],0.729
same,NF-kB SEAP reporter activity,RAW-Dual [2]; [10],1.48
N#CC(C#N)=Cc1ccc(O)c(O)c1,NF-kB SEAP reporter activity,RAW-Dual [1]; [11],0.89
same,NF-kB SEAP reporter activity,RAW-Dual [1]; [12],1.33
same,NF-kB SEAP reporter activity,RAW-Dual [3]; agonist: LPS (TLR4) 0.1 ug/mL,1.19
same,NF-kB SEAP reporter activity,RAW-Dual [3]; [8],0.619
same,NF-kB SEAP reporter activity,RAW-Dual [3]; [9],0.821
same,NF-kB SEAP reporter activity,RAW-Dual [3]; [10],0.937
CC(C)(C)c1cc(C=C(C#N)C#N)cc(Br)c1O,NF-kB SEAP reporter activity,RAW-Dual [1]; [6],2.04
same,NF-kB SEAP reporter activity,RAW-Dual [1]; [7],2.25
same,NF-kB SEAP reporter activity,RAW-Dual [2]; agonist: LPS (TLR4) 0.1 ug/mL,2.48
same,NF-kB SEAP reporter activity,RAW-Dual [2]; [8],1.29
same,NF-kB SEAP reporter activity,RAW-Dual [2]; [9],0.571
same,NF-kB SEAP reporter activity,RAW-Dual [2]; [10],0.667
CN1C(=O)C23CC4(C56CC78SSC(CO)(C(=O)N7C5Nc5ccccc56)N(C)C8=O)c5ccccc5NC4N2C(=O)C1(CO)SS3 (stereo not drawn),NF-kB SEAP reporter activity,RAW-Dual [1]; [6],0.117
same,NF-kB SEAP reporter activity,RAW-Dual [1]; [7],0.183
same,NF-kB SEAP reporter activity,RAW-Dual [2]; agonist: LPS (TLR4) 0.1 ug/mL,0.372
same,NF-kB SEAP reporter activity,RAW-Dual [2]; [8],0.141
same,NF-kB SEAP reporter activity,RAW-Dual [2]; [9],0.0829
same,NF-kB SEAP reporter activity,RAW-Dual [2]; [10],0.196
CCC1(O)C(=O)OCc2c1cc1n(c2=O)Cc2cc3ccccc3nc2-1 (stereo not drawn),NF-kB SEAP reporter activity,"RAW-Dual [1]; library stock concentration (final ~1000-fold dilution): 2 mM, cytotoxicity flag (confluency mask): not cytotoxic, agonist: Imiquimod (TLR7) […]",1.45
same,NF-kB SEAP reporter activity,"RAW-Dual [1]; library stock concentration (final ~1000-fold dilution): 2 mM, cytotoxicity flag (confluency mask): not cytotoxic, agonist: MPLA (TLR4) […]",1.83
same,NF-kB SEAP reporter activity,RAW-Dual [4]; agonist: LPS (TLR4) 0.1 ug/mL,4.12
same,NF-kB SEAP reporter activity,RAW-Dual [4]; [8],1.47
same,NF-kB SEAP reporter activity,RAW-Dual [4]; [9],1.05
same,NF-kB SEAP reporter activity,RAW-Dual [4]; [10],1.74
CCc1c2c(nc3ccccc13)-c1cc3c(c(=O)n1C2)COC(=O)C3(O)CC (stereo not drawn),NF-kB SEAP reporter activity,RAW-Dual [1]; [7],1.62
same,NF-kB SEAP reporter activity,RAW-Dual [2]; agonist: LPS (TLR4) 0.1 ug/mL,0.384
same,NF-kB SEAP reporter activity,RAW-Dual [2]; [8],2.29
same,NF-kB SEAP reporter activity,RAW-Dual [2]; [9],0.788
same,NF-kB SEAP reporter activity,RAW-Dual [2]; [10],0.641
C=CC1CN2CCC3(C(=O)Nc4ccccc43)C2CC1/C(=C\OC)C(=O)OC (stereo not drawn),NF-kB SEAP reporter activity,RAW-Dual [1]; [11],0.91
same,NF-kB SEAP reporter activity,RAW-Dual [1]; [12],1.1
same,NF-kB SEAP reporter activity,RAW-Dual [3]; agonist: LPS (TLR4) 0.1 ug/mL,0.951
same,NF-kB SEAP reporter activity,RAW-Dual [3]; [8],0.904
same,NF-kB SEAP reporter activity,RAW-Dual [3]; [9],0.882
same,NF-kB SEAP reporter activity,RAW-Dual [3]; [10],0.928
CC(=O)O.Cc1cc2c(C(C)C)c(O)c(O)c(C=O)c2c(O)c1-c1c(C)cc2c(C(C)C)c(O)c(O)c(C=O)c2c1O,NF-kB SEAP reporter activity,RAW-Dual [1]; [11],0.906
same,NF-kB SEAP reporter activity,RAW-Dual [1]; [12],0.963
same,NF-kB SEAP reporter activity,RAW-Dual [3]; agonist: LPS (TLR4) 0.1 ug/mL,3.69
same,NF-kB SEAP reporter activity,RAW-Dual [3]; [8],0.908
same,NF-kB SEAP reporter activity,RAW-Dual [3]; [9],1.15
same,NF-kB SEAP reporter activity,RAW-Dual [3]; [10],1.2
CC[C@H]1CN2CC[C@]3(C(=O)Nc4ccccc43)[C@@H]2C[C@@H]1/C(=C\OC)C(=O)OC,NF-kB SEAP reporter activity,RAW-Dual [1]; [11],0.86
same,NF-kB SEAP reporter activity,RAW-Dual [1]; [12],1.04
same,NF-kB SEAP reporter activity,RAW-Dual [3]; agonist: LPS (TLR4) 0.1 ug/mL,1.21
same,NF-kB SEAP reporter activity,RAW-Dual [3]; [8],1.05
same,NF-kB SEAP reporter activity,RAW-Dual [3]; [9],0.949
same,NF-kB SEAP reporter activity,RAW-Dual [3]; [10],1.03
COc1cc2c(c(OC)c1OC)-c1ccc(OC)c(=O)cc1C(NC(C)=O)CC2 (stereo not drawn),NF-kB SEAP reporter activity,RAW-Dual [1]; [11],2.62
same,NF-kB SEAP reporter activity,RAW-Dual [1]; [12],1.98
same,NF-kB SEAP reporter activity,RAW-Dual [3]; agonist: LPS (TLR4) 0.1 ug/mL,4.93
same,NF-kB SEAP reporter activity,RAW-Dual [3]; [8],3.47
same,NF-kB SEAP reporter activity,RAW-Dual [3]; [9],2.44
same,NF-kB SEAP reporter activity,RAW-Dual [3]; [10],2.52
CN1C2CCC1CC(OC(=O)C(CO)c1ccccc1)C2.CN1C2CCC1CC(OC(=O)C(CO)c1ccccc1)C2.O.O=S(=O)(O)O (stereo not drawn),NF-kB SEAP reporter activity,RAW-Dual [1]; [11],0.838
same,NF-kB SEAP reporter activity,RAW-Dual [1]; [12],0.986
same,NF-kB SEAP reporter activity,RAW-Dual [3]; agonist: LPS (TLR4) 0.1 ug/mL,0.923
same,NF-kB SEAP reporter activity,RAW-Dual [3]; [8],0.83
same,NF-kB SEAP reporter activity,RAW-Dual [3]; [9],0.79
same,NF-kB SEAP reporter activity,RAW-Dual [3]; [10],1.05
CC12CCC3C(CCC4=C(O)C(=O)CCC43C)C1CCC2=O (stereo not drawn),NF-kB SEAP reporter activity,RAW-Dual [1]; [11],0.986
same,NF-kB SEAP reporter activity,RAW-Dual [1]; [12],1.01
same,NF-kB SEAP reporter activity,RAW-Dual [3]; agonist: LPS (TLR4) 0.1 ug/mL,1.17
same,NF-kB SEAP reporter activity,RAW-Dual [3]; [8],1.21
same,NF-kB SEAP reporter activity,RAW-Dual [3]; [9],1.07
same,NF-kB SEAP reporter activity,RAW-Dual [3]; [10],1.23
Nc1ncnc2c1ccn2C1OC(CO)C(O)C1O (stereo not drawn),NF-kB SEAP reporter activity,RAW-Dual [1]; [6],0.147
same,NF-kB SEAP reporter activity,RAW-Dual [1]; [7],0.247
same,NF-kB SEAP reporter activity,RAW-Dual [2]; agonist: LPS (TLR4) 0.1 ug/mL,0.531
same,NF-kB SEAP reporter activity,RAW-Dual [2]; [8],0.19
same,NF-kB SEAP reporter activity,RAW-Dual [2]; [9],0.0753
same,NF-kB SEAP reporter activity,RAW-Dual [2]; [10],0.156
Cl.NCCc1ccc(S(=O)(=O)F)cc1,NF-kB SEAP reporter activity,RAW-Dual [1]; [11],1.07
same,NF-kB SEAP reporter activity,RAW-Dual [1]; [12],1.23
same,NF-kB SEAP reporter activity,RAW-Dual [3]; agonist: LPS (TLR4) 0.1 ug/mL,1.6
same,NF-kB SEAP reporter activity,RAW-Dual [3]; [8],1.01
same,NF-kB SEAP reporter activity,RAW-Dual [3]; [9],1.03
same,NF-kB SEAP reporter activity,RAW-Dual [3]; [10],1.9
CC1CCC/C=C/C2CC(O)CC2C(O)/C=C/C(=O)O1 (stereo not drawn),NF-kB SEAP reporter activity,RAW-Dual [1]; [11],1.48
same,NF-kB SEAP reporter activity,RAW-Dual [1]; [12],0.636
same,NF-kB SEAP reporter activity,RAW-Dual [3]; agonist: LPS (TLR4) 0.1 ug/mL,0.305
same,NF-kB SEAP reporter activity,RAW-Dual [3]; [8],0.297
same,NF-kB SEAP reporter activity,RAW-Dual [3]; [9],0.209
same,NF-kB SEAP reporter activity,RAW-Dual [3]; [10],0.469
O=C(O)CCCc1ccc(N(CCCl)CCCl)cc1,NF-kB SEAP reporter activity,RAW-Dual [1]; [11],0.998
same,NF-kB SEAP reporter activity,RAW-Dual [1]; [12],1
same,NF-kB SEAP reporter activity,RAW-Dual [3]; agonist: LPS (TLR4) 0.1 ug/mL,0.89
same,NF-kB SEAP reporter activity,RAW-Dual [3]; [8],1.04
same,NF-kB SEAP reporter activity,RAW-Dual [3]; [9],1.21
same,NF-kB SEAP reporter activity,RAW-Dual [3]; [10],1.24
Cn1c(CCCCCCC(=O)NO)nc2cc(N(CCCl)CCCl)ccc21,NF-kB SEAP reporter activity,RAW-Dual [1]; [6],1.62
same,NF-kB SEAP reporter activity,RAW-Dual [1]; [7],2.33
same,NF-kB SEAP reporter activity,RAW-Dual [2]; agonist: LPS (TLR4) 0.1 ug/mL,3.35
same,NF-kB SEAP reporter activity,RAW-Dual [2]; [8],1.5
same,NF-kB SEAP reporter activity,RAW-Dual [2]; [9],1.55
same,NF-kB SEAP reporter activity,RAW-Dual [2]; [10],1.91
Cl.O=C(O)Cc1c[nH]cn1,NF-kB SEAP reporter activity,RAW-Dual [1]; [11],0.935
same,NF-kB SEAP reporter activity,RAW-Dual [1]; [12],1.05
same,NF-kB SEAP reporter activity,RAW-Dual [3]; agonist: LPS (TLR4) 0.1 ug/mL,1.34
same,NF-kB SEAP reporter activity,RAW-Dual [3]; [8],0.991
same,NF-kB SEAP reporter activity,RAW-Dual [3]; [9],0.973
same,NF-kB SEAP reporter activity,RAW-Dual [3]; [10],0.728
CNC1C(O)C(OC2C(N)CC(N)C(OC3OC(C(C)O)C(O)C(O)C3N)C2O)OCC1(C)O.O=S(=O)(O)O.O=S(=O)(O)O (stereo not drawn),NF-kB SEAP reporter activity,"RAW-Dual [1]; library stock concentration (final ~1000-fold dilution): 10 mM water, cytotoxicity flag (confluency mask): not cytotoxic, agonist: Imiquimod (TLR7) […]",0.947
same,NF-kB SEAP reporter activity,"RAW-Dual [1]; library stock concentration (final ~1000-fold dilution): 10 mM water, cytotoxicity flag (confluency mask): not cytotoxic, agonist: MPLA (TLR4) […]",1.07
same,NF-kB SEAP reporter activity,RAW-Dual [5]; agonist: LPS (TLR4) 0.1 ug/mL,1.15
same,NF-kB SEAP reporter activity,RAW-Dual [5]; [8],1.26
same,NF-kB SEAP reporter activity,RAW-Dual [5]; [9],1.15
same,NF-kB SEAP reporter activity,RAW-Dual [5]; [10],1.12
